Among the data in paper PMC7862700, “An all-to-all approach to the identification of sequence-specific readers for epigenetic DNA modifications on cytosine” are binding signal values, retold here.

Holding throughout (assay): DAPPL (digital affinity profiling via proximity ligation, sequencing); 10 mM Tris-HCl pH 7.5, 50 mM NaCl, 1 mM DTT, 4% glycerol, room temperature, 30 min; GST-TFs on glutathione beads, 16-mer random dsDNA library, 0.1% formaldehyde crosslink after washing; high values mean tight binding
For one test, the target named is T1, FLI1 (Homo sapiens, UniProt Q01543 1-452).
T1 sequence: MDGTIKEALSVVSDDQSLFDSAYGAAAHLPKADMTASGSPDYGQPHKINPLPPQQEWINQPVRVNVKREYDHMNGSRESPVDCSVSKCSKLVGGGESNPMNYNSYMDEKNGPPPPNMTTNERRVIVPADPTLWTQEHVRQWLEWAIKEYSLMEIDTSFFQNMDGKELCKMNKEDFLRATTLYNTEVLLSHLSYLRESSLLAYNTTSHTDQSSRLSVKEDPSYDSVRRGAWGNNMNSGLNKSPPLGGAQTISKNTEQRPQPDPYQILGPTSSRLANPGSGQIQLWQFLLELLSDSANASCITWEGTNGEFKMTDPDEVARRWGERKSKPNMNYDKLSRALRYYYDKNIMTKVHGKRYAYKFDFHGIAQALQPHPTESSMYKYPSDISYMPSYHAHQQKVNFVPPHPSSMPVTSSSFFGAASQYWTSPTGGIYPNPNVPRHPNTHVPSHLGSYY
To be noted: protein: recombinant; tags: N-terminal GST; dsDNA, one strand shown. The procedure, abridged: (§1)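 The binding signal reported is, for every hexamer, its read frequency for a factor over its read frequency for the tag-only sample. Reads came from pools of yeast-expressed, GST-fused human transcription factors on glutathione beads, barcoded with DNA and mixed with that sample, which were incubated with 200 nmole of a random double-stranded 16-mer DNA library in Tris/NaCl/DTT/glycerol buffer at room temperature for 30 min. After washing, the pools were crosslinked with 0.1% formaldehyde, proximity-ligated with BsaI/T4 ligase for 1 h at 37 °C, PCR-amplified and sequenced on an Illumina NextSeq500.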

In the next test the target is T2, ELK1 (Homo sapiens, UniProt P19419 1-428).
T2 sequence: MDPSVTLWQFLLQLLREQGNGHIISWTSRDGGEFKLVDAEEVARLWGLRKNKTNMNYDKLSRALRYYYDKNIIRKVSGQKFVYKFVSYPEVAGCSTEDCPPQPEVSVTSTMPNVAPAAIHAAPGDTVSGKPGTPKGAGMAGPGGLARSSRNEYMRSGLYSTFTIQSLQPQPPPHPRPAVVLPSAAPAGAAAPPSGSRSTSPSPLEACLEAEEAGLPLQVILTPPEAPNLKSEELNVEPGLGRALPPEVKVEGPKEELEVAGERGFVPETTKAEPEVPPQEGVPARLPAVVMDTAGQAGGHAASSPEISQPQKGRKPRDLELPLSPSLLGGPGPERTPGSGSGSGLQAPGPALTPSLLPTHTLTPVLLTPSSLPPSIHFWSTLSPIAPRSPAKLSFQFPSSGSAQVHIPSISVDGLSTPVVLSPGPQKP
To be noted: protein: recombinant; tags: N-terminal GST; dsDNA, one strand shown. Summed up: as §1

The next test concerns the target T3, GABPA (Homo sapiens, UniProt Q06546 1-454).
T3 sequence: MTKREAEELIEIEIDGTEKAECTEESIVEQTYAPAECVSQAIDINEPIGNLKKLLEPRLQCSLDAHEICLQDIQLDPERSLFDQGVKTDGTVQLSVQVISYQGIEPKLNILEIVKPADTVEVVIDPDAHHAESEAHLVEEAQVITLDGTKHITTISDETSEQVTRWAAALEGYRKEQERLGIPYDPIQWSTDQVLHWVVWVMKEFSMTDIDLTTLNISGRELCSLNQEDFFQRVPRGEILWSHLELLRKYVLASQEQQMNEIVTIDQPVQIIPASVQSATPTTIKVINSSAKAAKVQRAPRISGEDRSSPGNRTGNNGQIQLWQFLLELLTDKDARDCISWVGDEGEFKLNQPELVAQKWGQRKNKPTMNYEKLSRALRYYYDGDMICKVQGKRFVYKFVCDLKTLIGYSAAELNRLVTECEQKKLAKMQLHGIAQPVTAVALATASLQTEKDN
To be noted: protein: recombinant; tags: N-terminal GST; dsDNA, one strand shown. The procedure, abridged:
as §1

Another test concerns the target T4, ERG (Homo sapiens, UniProt P11308 1-479).
T4 sequence: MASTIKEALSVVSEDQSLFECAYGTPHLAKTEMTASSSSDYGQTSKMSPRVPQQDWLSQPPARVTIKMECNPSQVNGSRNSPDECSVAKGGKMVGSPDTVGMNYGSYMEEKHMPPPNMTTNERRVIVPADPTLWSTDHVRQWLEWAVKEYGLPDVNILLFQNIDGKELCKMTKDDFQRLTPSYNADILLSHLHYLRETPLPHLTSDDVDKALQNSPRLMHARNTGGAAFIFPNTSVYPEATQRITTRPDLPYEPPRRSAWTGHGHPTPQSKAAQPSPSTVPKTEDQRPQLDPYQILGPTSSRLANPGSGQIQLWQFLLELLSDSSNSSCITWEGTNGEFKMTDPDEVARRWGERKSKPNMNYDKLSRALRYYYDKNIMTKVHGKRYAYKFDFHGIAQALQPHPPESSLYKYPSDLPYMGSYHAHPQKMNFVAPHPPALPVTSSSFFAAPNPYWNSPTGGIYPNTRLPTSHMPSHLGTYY
To be noted: protein: recombinant; tags: N-terminal GST; dsDNA, one strand shown. Summed up:
as §1

A further test addresses ELF1 (Homo sapiens, UniProt P32519 1-619). The settings on record: protein: recombinant; tags: N-terminal GST; dsDNA, one strand shown. The procedure, abridged:
as §1

The next test has as its target T5, EHF (Homo sapiens, UniProt Q9NZC4 1-300).
T5 sequence: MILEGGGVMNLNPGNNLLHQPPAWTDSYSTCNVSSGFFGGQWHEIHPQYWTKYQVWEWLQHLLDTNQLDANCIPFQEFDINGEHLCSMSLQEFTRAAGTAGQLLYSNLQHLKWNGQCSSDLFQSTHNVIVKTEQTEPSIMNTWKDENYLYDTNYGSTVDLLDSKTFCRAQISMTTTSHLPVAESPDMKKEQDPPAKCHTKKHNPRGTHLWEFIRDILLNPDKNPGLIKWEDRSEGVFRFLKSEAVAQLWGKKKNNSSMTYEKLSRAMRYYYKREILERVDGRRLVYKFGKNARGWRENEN
To be noted: protein: recombinant; tags: N-terminal GST; dsDNA, one strand shown. Summed up: as §1

For the next test, the target named is SPI1 (Homo sapiens, UniProt P17947 1-270). To be noted: protein: recombinant; tags: N-terminal GST; dsDNA, one strand shown. The procedure, abridged: as §1
The target in another test is SPIB (Homo sapiens, UniProt Q01892 1-262). The settings on record: protein: recombinant; tags: N-terminal GST; dsDNA, one strand shown. The procedure, abridged: as §1
SPIB, sequence (Q01892 whole entry): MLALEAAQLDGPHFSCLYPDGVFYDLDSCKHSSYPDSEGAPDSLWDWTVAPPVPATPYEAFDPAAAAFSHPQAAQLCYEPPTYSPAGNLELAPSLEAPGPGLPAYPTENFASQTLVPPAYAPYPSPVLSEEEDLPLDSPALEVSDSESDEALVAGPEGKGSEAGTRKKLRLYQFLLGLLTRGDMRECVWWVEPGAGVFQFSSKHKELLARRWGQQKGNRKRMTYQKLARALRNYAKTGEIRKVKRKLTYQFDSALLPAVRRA
In the next test the target is T6, ELK3 (Homo sapiens, UniProt P41970 1-407).
T6 sequence: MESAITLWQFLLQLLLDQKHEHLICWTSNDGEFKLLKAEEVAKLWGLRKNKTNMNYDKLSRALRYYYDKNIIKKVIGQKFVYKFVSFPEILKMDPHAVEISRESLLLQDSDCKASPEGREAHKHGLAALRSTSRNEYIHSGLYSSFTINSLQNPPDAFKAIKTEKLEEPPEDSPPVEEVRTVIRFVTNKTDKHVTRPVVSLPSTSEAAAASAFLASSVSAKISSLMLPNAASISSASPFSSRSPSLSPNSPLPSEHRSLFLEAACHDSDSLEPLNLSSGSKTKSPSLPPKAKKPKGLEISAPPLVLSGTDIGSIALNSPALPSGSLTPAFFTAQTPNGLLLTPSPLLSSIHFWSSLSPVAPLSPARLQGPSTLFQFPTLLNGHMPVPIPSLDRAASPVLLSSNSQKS
To be noted: protein: recombinant; tags: N-terminal GST; dsDNA, one strand shown. Summed up:
as §1

A further test has as its target T7, FEV (Homo sapiens, UniProt Q99581 1-238).
T7 sequence: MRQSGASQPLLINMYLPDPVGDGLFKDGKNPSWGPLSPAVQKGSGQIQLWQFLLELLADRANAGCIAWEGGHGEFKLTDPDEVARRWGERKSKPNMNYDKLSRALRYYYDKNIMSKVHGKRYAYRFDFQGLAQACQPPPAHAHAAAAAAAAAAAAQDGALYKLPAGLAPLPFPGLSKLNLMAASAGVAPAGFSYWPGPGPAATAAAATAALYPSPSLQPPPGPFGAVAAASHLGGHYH
To be noted: protein: recombinant; tags: N-terminal GST; dsDNA, one strand shown. Summed up: as §1

For another test, the target named is ETV5 (Homo sapiens, UniProt P41161 1-510). To be noted: protein: recombinant; tags: N-terminal GST; dsDNA, one strand shown. The procedure, abridged: as §1
ETV5, sequence (P41161 whole entry): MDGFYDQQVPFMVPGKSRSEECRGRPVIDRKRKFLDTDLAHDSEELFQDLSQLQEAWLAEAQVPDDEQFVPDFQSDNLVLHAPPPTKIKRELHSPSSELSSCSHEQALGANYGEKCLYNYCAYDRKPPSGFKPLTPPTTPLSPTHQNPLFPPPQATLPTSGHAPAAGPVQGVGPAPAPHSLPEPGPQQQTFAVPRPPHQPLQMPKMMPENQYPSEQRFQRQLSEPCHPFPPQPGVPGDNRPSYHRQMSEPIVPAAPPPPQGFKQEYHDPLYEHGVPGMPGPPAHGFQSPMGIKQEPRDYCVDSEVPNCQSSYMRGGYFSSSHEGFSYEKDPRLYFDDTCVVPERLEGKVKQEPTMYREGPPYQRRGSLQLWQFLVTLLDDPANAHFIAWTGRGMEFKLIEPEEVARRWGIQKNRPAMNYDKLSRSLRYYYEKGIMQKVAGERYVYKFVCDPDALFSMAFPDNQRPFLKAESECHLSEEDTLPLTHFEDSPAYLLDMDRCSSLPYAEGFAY
The next test concerns the target HSF1 (Homo sapiens, UniProt Q00613 1-529). The settings on record: protein: recombinant; tags: N-terminal GST; chain copies: 3; dsDNA, one strand shown. Summed up:
as §1

In the next test the target is T8, SPIC (Homo sapiens, UniProt Q8N5J4 1-248).
T8 sequence: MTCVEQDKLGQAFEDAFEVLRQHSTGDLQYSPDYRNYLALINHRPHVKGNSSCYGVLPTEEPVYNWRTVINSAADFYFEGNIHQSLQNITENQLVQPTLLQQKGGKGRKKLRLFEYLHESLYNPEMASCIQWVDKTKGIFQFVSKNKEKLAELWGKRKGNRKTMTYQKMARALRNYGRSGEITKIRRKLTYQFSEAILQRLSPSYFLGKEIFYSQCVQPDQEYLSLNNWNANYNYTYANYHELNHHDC
To be noted: protein: recombinant; tags: N-terminal GST; dsDNA, one strand shown. Summed up: as §1

For a further test, the target named is ELF4 (Homo sapiens, UniProt Q99607 1-663). The settings on record: protein: recombinant; tags: N-terminal GST; dsDNA, one strand shown. The procedure, abridged:
as §1

For a further test, the target named is T9, ELK4 (Homo sapiens, UniProt P28324-2 1-405).
T9 sequence: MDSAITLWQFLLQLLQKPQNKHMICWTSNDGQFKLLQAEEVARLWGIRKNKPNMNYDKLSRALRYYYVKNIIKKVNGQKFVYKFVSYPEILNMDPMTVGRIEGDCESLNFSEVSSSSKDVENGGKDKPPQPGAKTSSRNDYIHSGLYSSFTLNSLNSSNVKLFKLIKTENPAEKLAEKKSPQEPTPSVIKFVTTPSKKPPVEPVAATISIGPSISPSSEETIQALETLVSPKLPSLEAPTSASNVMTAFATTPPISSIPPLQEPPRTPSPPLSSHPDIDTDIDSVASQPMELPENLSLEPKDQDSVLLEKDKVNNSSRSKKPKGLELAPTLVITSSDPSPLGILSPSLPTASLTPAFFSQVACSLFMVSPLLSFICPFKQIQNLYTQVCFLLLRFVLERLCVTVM
To be noted: protein: recombinant; tags: N-terminal GST; dsDNA, one strand shown. Summed up: as §1

The target in another test is T10, ETV2 (Homo sapiens, UniProt O00321 1-342).
T10 sequence: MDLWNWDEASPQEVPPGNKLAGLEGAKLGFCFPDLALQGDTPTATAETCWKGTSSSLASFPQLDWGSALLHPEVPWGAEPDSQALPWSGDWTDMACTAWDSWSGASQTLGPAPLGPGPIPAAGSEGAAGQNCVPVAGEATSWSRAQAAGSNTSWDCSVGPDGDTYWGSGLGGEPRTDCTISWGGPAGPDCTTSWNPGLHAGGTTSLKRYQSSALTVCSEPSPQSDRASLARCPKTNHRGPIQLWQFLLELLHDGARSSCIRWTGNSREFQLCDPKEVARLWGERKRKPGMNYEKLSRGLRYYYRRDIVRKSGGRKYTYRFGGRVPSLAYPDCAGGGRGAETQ
To be noted: protein: recombinant; tags: N-terminal GST; dsDNA, one strand shown. Summed up: as §1

In the next test the target is CRX (Homo sapiens, UniProt O43186 1-299). To be noted: protein: recombinant; tags: N-terminal GST; dsDNA, one strand shown. Summed up:
as §1

The target in the next test is ETV1 (Homo sapiens, UniProt P50549 1-477). The settings on record: protein: recombinant; tags: N-terminal GST; dsDNA, one strand shown. The procedure, abridged: as §1
ETV1, sequence (P50549 whole entry): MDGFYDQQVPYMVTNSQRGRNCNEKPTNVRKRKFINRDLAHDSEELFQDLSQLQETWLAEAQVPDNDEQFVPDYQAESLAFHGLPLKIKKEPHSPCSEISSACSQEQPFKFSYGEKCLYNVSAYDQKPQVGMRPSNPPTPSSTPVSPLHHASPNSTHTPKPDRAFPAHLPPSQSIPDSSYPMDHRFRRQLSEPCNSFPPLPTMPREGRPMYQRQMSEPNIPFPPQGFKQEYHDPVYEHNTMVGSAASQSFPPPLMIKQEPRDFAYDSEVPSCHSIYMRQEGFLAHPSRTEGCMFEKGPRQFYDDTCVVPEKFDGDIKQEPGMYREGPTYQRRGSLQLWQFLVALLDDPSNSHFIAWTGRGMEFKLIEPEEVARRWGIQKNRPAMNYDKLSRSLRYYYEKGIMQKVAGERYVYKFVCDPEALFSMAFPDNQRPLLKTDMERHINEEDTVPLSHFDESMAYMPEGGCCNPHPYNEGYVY

ELF1, sequence (P32519 whole entry): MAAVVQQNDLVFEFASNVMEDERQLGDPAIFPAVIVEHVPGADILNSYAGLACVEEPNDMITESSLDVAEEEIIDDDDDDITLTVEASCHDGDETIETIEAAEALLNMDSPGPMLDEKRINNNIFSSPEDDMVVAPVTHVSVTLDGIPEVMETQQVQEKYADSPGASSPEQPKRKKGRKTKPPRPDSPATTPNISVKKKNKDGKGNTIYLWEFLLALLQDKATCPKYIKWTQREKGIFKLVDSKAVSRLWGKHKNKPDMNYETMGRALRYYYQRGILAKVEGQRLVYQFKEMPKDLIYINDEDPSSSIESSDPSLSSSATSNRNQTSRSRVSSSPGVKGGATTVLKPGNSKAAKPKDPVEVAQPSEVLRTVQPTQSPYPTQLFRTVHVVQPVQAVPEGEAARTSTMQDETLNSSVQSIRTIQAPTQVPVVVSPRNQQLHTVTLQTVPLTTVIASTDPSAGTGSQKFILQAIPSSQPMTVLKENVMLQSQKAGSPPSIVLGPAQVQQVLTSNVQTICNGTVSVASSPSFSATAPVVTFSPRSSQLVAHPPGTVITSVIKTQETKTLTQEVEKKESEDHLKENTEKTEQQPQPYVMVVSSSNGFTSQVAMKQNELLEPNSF
CRX, sequence (O43186 whole entry): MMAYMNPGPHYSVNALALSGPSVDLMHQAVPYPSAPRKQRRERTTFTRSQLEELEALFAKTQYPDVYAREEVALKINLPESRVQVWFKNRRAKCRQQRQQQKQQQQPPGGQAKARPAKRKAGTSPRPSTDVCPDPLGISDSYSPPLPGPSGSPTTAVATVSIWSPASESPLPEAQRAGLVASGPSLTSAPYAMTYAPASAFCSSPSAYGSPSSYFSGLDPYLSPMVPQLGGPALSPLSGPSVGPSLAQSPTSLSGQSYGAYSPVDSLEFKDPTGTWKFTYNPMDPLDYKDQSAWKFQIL
ELF4, sequence (Q99607 whole entry): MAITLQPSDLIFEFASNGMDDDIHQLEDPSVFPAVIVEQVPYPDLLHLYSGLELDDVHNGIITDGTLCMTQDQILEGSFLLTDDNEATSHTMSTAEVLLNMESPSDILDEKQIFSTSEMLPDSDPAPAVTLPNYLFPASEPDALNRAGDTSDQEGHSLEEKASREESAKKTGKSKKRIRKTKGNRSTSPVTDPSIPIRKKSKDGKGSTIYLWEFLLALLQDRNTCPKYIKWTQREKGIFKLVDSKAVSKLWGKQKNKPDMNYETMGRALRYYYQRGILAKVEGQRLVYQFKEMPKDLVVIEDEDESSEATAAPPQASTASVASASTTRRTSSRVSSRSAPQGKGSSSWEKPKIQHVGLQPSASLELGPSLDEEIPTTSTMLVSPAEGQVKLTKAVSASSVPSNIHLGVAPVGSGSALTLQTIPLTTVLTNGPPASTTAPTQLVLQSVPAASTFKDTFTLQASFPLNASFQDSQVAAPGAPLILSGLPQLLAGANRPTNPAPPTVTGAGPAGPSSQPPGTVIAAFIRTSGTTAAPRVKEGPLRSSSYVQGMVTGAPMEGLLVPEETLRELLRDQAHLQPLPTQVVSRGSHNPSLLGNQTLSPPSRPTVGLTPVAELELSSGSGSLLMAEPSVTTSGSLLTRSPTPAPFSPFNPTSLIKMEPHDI
HSF1, sequence (Q00613 whole entry): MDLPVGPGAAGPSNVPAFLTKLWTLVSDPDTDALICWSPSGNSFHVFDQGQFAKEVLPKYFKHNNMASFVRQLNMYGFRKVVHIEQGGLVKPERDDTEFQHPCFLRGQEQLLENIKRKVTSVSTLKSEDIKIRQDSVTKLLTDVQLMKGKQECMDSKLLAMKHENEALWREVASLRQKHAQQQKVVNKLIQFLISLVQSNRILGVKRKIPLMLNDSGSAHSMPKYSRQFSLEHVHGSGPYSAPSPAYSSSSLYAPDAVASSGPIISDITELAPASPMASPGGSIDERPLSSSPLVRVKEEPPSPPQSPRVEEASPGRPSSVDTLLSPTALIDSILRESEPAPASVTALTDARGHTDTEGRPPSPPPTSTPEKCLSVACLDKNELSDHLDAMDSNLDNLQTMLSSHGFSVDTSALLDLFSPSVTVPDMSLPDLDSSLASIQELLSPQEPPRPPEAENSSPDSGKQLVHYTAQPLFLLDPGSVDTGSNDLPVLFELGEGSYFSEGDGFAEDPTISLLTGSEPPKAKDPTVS

In the case of CTCAGA, the binding signal with FLI1 is 1.07 fold enrichment (6-mer frequency, TF over GST control); with ELK1, 1.12 fold enrichment (6-mer frequency, TF over GST control); in the test with GABPA, 1.13 fold enrichment (6-mer frequency, TF over GST control); with ERG it was 1.1 fold enrichment (6-mer frequency, TF over GST control); with ELF1, 1.14 fold enrichment (6-mer frequency, TF over GST control); in the test with EHF, 1.1 fold enrichment (6-mer frequency, TF over GST control). For the same sequence, the binding signal with SPI1 was 1.04 fold enrichment (6-mer frequency, TF over GST control); with SPIB it was 1.01 fold enrichment (6-mer frequency, TF over GST control); in the test with ELK3 it was 1.02 fold enrichment (6-mer frequency, TF over GST control); in the test with FEV, 1.03 fold enrichment (6-mer frequency, TF over GST control); with ETV5, 1.14 fold enrichment (6-mer frequency, TF over GST control); with HSF1, 1.17 fold enrichment (6-mer frequency, TF over GST control). Moreover, the binding signal is 1.16 fold enrichment (6-mer frequency, TF over GST control) with SPIC; 1.14 fold enrichment (6-mer frequency, TF over GST control) with ELF4; 1.01 fold enrichment (6-mer frequency, TF over GST control) with ELK4; 1.18 fold enrichment (6-mer frequency, TF over GST control) with ETV2; 1.27 fold enrichment (6-mer frequency, TF over GST control) in the test with CRX; 1.1 fold enrichment (6-mer frequency, TF over GST control) in the test with ETV1.
